Experimental data published in PubChem BioAssay AID624246 (National Center for Advancing Translational Sciences (NCATS), 2012).
In all, about 370,000 compounds went through this assay and about 100 (0.027%) were called active. The call rests on the fitted dose curve; in most records, active means well fitted inhibition curve with a large enough effect in the polarisation, with a control signal flat; inconclusive means small, poorly fitted or top-dose-only effect, or effect the other way, or a change in a side signal; inactive means no such curve, though single readings can be large or run the other way; the % refers to the polarisation. This excerpt belongs to a sample that is enriched for actives.

These compounds were tested against Transcriptional regulator ERG (Homo sapiens) (UniProt P11308) (assay: qHTS for Small Molecule Inhibitors of the ERG Ets/DNA interaction). Conditions: fluorescence polarization, His-ERG Ets domain / labelled DNA; series mostly up to 76.9 µM; FP activity, negative = inhibition: at the top concentration.
From the text: The Ets family of proteins is a family of ~30 conserved transcription factors defined by the presence of an ~85 amino acid domain referred to as the Ets domain, which mediates sequence-specific DNA binding to a core DNA element GGAA/T.The Ets family member ERG has been linked to several neoplasms. […] More extensive studies of the effects of over-expression of ERG in prostate cells have recently been carried out and have shown that over-expression of ERG results in increased invasion. […] We will carry out a high throughout screen to identify inhibitors of the interaction between ERG and DNA using a fluorescence polarization (FP) assay with a His-tagged ERG Ets domain and fluorescently-labeled DNA probes to develop small molecule inhibitors of this interaction as probes to test this hypothesis and lay the groundwork for the development of targeted therapies against ERG. NIH Molecular Libraries Probe Production Network [MLPCN] NIH Chemical Genomics Center [NCGC] Grant: NS066464 PI Name: John Bushweller, University of Virgina
1.5 ul of protein solution (1 uM ERG domain in 300mM KCl, 50mM Tris-HCl, 1mM EDTA, 1mM DTT, pH 7.5); 20 nl Control plate and compound library plate; 1.5 ul mixture of 5 nM Fluorescein-DNA and 100nM Texas-615-DNA solution in same buffer as above solution; measure fluorescence polarization sequentially for fluorescein (Excitation = 480 nm, Emission = 535s, 535p nm) and Texas red (Excitation = 555 nm, Emission = 632s, 632p nm).
Potency means the concentration at half of the fitted maximal effect.
Wherever FP activity, negative = inhibition is given: % of control where 0% means no effect.

Sequence of Transcriptional regulator ERG (Homo sapiens) (P11308 whole entry, looked up, the tested form may be a part): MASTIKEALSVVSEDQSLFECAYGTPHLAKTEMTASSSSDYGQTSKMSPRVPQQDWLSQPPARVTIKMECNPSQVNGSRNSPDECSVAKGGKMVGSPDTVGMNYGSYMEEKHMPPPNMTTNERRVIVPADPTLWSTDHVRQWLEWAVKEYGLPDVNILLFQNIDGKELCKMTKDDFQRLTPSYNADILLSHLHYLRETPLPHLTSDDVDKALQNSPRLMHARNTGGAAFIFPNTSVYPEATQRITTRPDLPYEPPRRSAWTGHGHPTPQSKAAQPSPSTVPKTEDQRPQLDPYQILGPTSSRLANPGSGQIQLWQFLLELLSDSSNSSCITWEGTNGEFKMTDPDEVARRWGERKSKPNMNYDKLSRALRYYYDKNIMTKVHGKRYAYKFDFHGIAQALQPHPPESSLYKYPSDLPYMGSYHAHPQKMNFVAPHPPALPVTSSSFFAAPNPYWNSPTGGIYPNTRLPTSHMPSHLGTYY

FP activity, negative = inhibition, inactive:
COC(=O)c1sccc1S(=O)(=O)N(CC(=O)Nc1ccc(C)c(F)c1)c1ccc(C)c(C)c1 2.23%
CCOC(=O)c1cc2c(=O)n3ccccc3nc2n(CCCOC)c1=NC(=O)C(C)(C)Oc1ccc(Cl)cc1 -23.1%
CCc1nn(CC(=O)Nc2cccc(C)c2C)c(=O)c2cc3sccc3n12 13.6%
CCOC(=O)c1ccc(CN(Cc2ccccc2)S(=O)(=O)c2ccc(Cl)cc2)cc1 0.277%
CCc1nc(-c2cc(S(=O)(=O)N3CCN(c4ccc(OC)cc4)CC3)ccc2OC)no1 -3.39%
COc1cc(NC(=O)Cn2nc(-c3ccc(C)c(C)c3)ccc2=O)cc(OC)c1 4.13%
COC(=O)c1ccc(NC(=O)c2cnn(-c3ccc(Cl)cc3)c2C2CCN(C(=O)OC(C)(C)C)CC2)cc1 2.85%
Cc1ccc(CCNC(=O)C2CCN(c3nnc(-n4cccc4CNc4ccc(C)cc4)s3)CC2)cc1 0.384%
COc1ccccc1CNC(=O)CCCn1c(=O)c2ccccc2n(CC(=O)Nc2ccc(C)cc2Cl)c1=O 9.36%
CCOc1ccc(C2C(=O)N(C3CCCCC3)CC(=O)N2CCC2=CCCCC2)cc1OC (stereo not drawn) -1.03%
CCOc1ccccc1NC(=O)CN1CCCN(Cc2cccc(Cl)c2)S1(=O)=O 4.01%
COc1cccc2cc(/C(C)=N/NC(=O)c3ccco3)oc12 -10.8%
O=C(NCCCO)C(=O)Nc1c2c(nn1-c1ccccc1)CSC2 6.72%
COc1ccccc1NC(=O)CN1C(=O)c2ccccc2Sc2ccc(C(=O)N3CCCC3)cc21 -2.51%
O=C(Nc1ccc2nc(SCCOc3ccccc3Cl)sc2c1)c1ccco1 -0.316%
COc1cccc(-c2nnc(SCC(=O)N3CCC(C)CC3)o2)c1 1.34%
CCOC(=O)c1ccccc1NC(=O)c1nn(-c2ccc(OC)c(Cl)c2)c(=O)c2c1c1ccccc1n2C -3.65%
O=C(NCc1ccccc1)c1ccc2c(c1)nc1n2CCCCC1 -0.294%
Cc1ccc2oc(=O)c3cnn(CC(=O)NCc4ccccc4Cl)c3c2c1 -1.05%
Cc1cc(C)c(-c2n[nH]c3c2C(c2ccccc2F)N(CCO)C3=O)c(O)c1 (stereo not drawn) -4.81%
CCc1ccc(NS(=O)(=O)c2ccc3[nH]cc(C(=O)NCCc4cccc(C)c4)c(=O)c3c2)cc1 -8.63%
Cc1ccc(C)c(Oc2c(C(F)(F)F)oc3c(CN4CCN(C)CC4)c(O)ccc3c2=O)c1 1.61%
COc1ccc(OC)c(CNC(=O)Cn2nc(C)c3c(C)n(-c4ccccc4)nc3c2=O)c1 3.15%
CCOC(=O)c1scc(-c2ccccc2)c1S(=O)(=O)Nc1ccccc1F 3.67%
CCCCNC(=O)CSc1nc2cc3c(cc2c(=O)n1CCCCCC(=O)NCc1ccc2c(c1)OCO2)OCO3 -12.3%
O=C(NCc1ccc2c(c1)CCN2C(=O)c1ccccc1)Nc1cc(F)ccc1F -0.322%
CCN1C(=O)c2ccccc2S(=O)c2ccc(C(=O)NCc3ccc(F)cc3)cc21 (stereo not drawn) -4.21%
CCCN1CCc2nc(N3CCN(C)CC3)ncc2C1 1.55%
CCOc1ccc(CNC(=O)c2cccc(Nc3nc4ccccc4n4nnnc34)c2)cc1OC -1.27%
CCOC(=O)c1ccc2c(c1)N(Cc1cccc(OC)c1)C(=O)c1ccccc1S2(=O)=O -4.86%
CCOC(=O)c1sc(NC(=O)/C=C/c2ccc(C(C)C)cc2)c(C(=O)OCC)c1C -7.51%
Cc1nn2c(=O)cc(COC(=O)c3cccc(NC(=O)COc4ccccc4Cl)c3)nc2s1 8.49%
Cc1nn(-c2ccc(N3CCCCC3)nn2)c(C)c1CCC(=O)NCc1ccccc1F -5.53%
C/C(CC(=O)NC(C)(C)C)=N\NC(=O)c1ccco1 3.01%
COC(=O)c1scc(-c2ccccc2)c1S(=O)(=O)Nc1ccccc1 0.898%
Cc1ccc(-n2ncc3c(NCCCn4ccnc4)ncnc32)cc1Cl -1.49%
CCc1ccc(NC(=O)c2nn(-c3ccc(C)cc3)c(=O)n(C)c2=O)cc1 -0.735%
CCC1=Nc2cc(C(=O)NCCCOC(C)C)ccc2Sc2ccc(C)cc21 -0.0425%
O=C(CSc1n[nH]c(-c2ccccc2)n1)N1CCCCC1 8.6%
COc1ccccc1-c1cc2nc(C)c(CCC(=O)O)c(C)n2n1 -0.16%
COC(=O)c1cc(S(=O)(=O)N2CCN(c3cc(Cl)ccc3C)CC2)c[nH]1 -1.55%
CCCn1c(NCc2ccc(N(CC)CC)cc2)nc2ccccc21 -3.75%
CCOc1ccccc1CNC(=O)c1ccc(-n2c(C)cc3c2CCC(C)C3)cc1 (stereo not drawn) 5.18%
Cc1ccc(C(=O)CC2(O)C(=O)N(CCc3ccccc3)c3ccc(Br)cc32)cc1 (stereo not drawn) -0.549%
COc1ccc(Cn2ccc3nc(C)c(C(=O)Nc4ccc(C)c(F)c4)cc3c2=O)cc1 -3.4%
O=C(Cn1c(=O)n(-c2ccc(F)cc2)c(=O)c2sccc21)Nc1cccc(C(F)(F)F)c1 -2.35%

Potency, active:
COc1cccc2c1C(=O)c1c(O)c3c(c(O)c1C2=O)CC(O)(C(C)=NNC(=O)c1ccc(Cl)c(Cl)c1)CC3OC1CC(N)C(O)C(C)O1 (stereo not drawn) 2.51 µM
C/C(=N/NC(=O)CCc1ccccc1)c1ccco1 28.2 µM
